# Measured values from ChEMBL document CHEMBL4513216, “Probing the Open Global Health Chemical Diversity Library for Multistage-Active Starting Points for Next-Generation Antimalarials” (ACS Infect Dis, 2020).
# Screen size: about 69,000 compounds; about 8,600 (12%) showed an effect of 50% or more. What follows is part of a selection rich in strong results, with near analogues and random picks from the rest.
# Tested on: Plasmodium berghei
# Experiment: Screen against P. berghei liver stage (PbLuc), transformed with Luciferase, at 10uM
# Type: functional, HepG2
# Settings: tested at 10 uM
row,Structure (SMILES),INHIBITION [%]
1,CC(C)Cc1nc(CN(C)CCOc2ccc(F)cc2)no1,59.4
2,Cc1cc(C)n(CCCN(C)c2cc(N(C)C)ncn2)n1,28.2
3,c1cc(N2CCCC2c2cnccn2)ncn1 (stereo unspecified),-3.31
4,COc1cc(NC2CCCN(c3ncccn3)C2)cc(OC)c1 (stereo unspecified),23.1
5,CCc1ccc(S(=O)(=O)Nc2cnccc2C)s1,29.85
6,CC(C)(C)c1ncc(CNCC2CCCN2c2cccnn2)s1 (stereo unspecified),31.3
7,O=C(c1cc(C2CC2)[nH]n1)N1CCN(Cc2ccc3c(c2)OCO3)CC1,9.54
8,CC(C)(C)C(O)CN1CCN(C(=O)COCC2CC2)CC1 (stereo unspecified),10.6
9,Cc1cc(CNC(C)Cn2cncn2)ccc1Br (stereo unspecified),41.4
10,Cc1nc2n(n1)CC(NCc1cc(Cl)c3c(c1)OCCO3)CC2 (stereo unspecified),13.6
11,CN(C)c1cccc(C(=O)N2CCCc3cc(OC(F)(F)F)ccc32)c1,43.4
12,Cc1cnc(N2CCc3onc(COc4cccnc4)c3C2)nc1,32.1
13,Cc1ccc(O)c(CNc2cccc(OCCF)c2)n1,9.91
14,CCN(CC)Cc1ccc(C(=O)NC2CCc3cc(Br)ccc32)o1 (stereo unspecified),36.7
15,CCN1CCN(C(C)CNC(=O)Nc2nnc(C)s2)CC1 (stereo unspecified),34.6
16,Cc1ccoc1C(=O)N1CCCN(Cc2cnn(C)c2)CC1,15.6
17,Cc1ccc(C)c(CSc2nnc([C@@H](N)C(C)C)o2)c1,34.5
18,Cc1noc(C)c1CN1CCN(C(C)c2nc(C3CC3)no2)CC1 (stereo unspecified),59
19,O=C1[C@H]2CN(c3ncccn3)C[C@H]2CN1Cc1ccncc1,4.71

row,Structure (SMILES),INHIBITION [%]
1,CC(CNC(=O)c1c[nH]nn1)Oc1ccc(Cl)cc1 (stereo unspecified),51.6
2,Cc1cccc2c1cnn2CCCNC(=O)c1cnn(C)c1,-17.2
3,CN(C)S(=O)(=O)c1ccc(CNC(=O)c2cn3c(n2)CNCC3)cc1,39.9
4,CCOC(=O)CC(NC(=O)c1cn(Cc2ccccc2F)nn1)C(C)C (stereo unspecified),72.6
5,CN(C)c1ncc(CNC(=O)Nc2ccccc2F)n1C,48.9
6,CSCC(CCO)Nc1nc(C(F)F)nc2ccccc12 (stereo unspecified),-49
7,CN(C)C(=O)[C@H]1C[C@H]2OCC[C@H]2N(Cc2ccc(F)cc2)C1,53.2
8,CN(C)CCO[C@H]1CN(C(=O)c2cccs2)[C@@H]2COC[C@H]12,-19.1
9,COCc1ncc(-c2nccn2CCn2cnnc2)cn1,-0.614
10,Cc1ccc(-c2nc(CC(=O)NCC3CCOC3)cs2)o1 (stereo unspecified),71.2
11,Cc1cccnc1CNCC1(O)CCCN(CC2CCC2)C1=O (stereo unspecified),9.96
12,CCc1ccc(NC(=O)N2C[C@@H]3C[C@H](C(=O)NC)[C@H](C2)O3)cc1,15
13,CNC(=O)C1CCCCN1C(=O)c1n[nH]c(=O)c2ccccc12 (stereo unspecified),8.53
14,COc1ccc(-c2nc(CN3CC(n4cc(C)cn4)C3)no2)cc1,90.1
15,CC(C)n1c(=O)c2ccccc2n(CCN2CCCCC2)c1=O,3.19
16,c1cnn(CC2CCCCN2Cc2noc(C3CC3)n2)c1 (stereo unspecified),-42.65
17,O=C(c1ccco1)N1CCc2c(COCC3CC3)cncc2C1,-3.88
18,COc1ccccc1CN1CC[C@]2(C[C@@H](OCC(=O)N(C)C)CO2)C1,24.9
19,CCOCC1CN(C(=O)N2CCCC2)Cc2cnn(C)c21 (stereo unspecified),21.4

row,Structure (SMILES),INHIBITION [%]
1,CCC1CCCCCN1C(=O)c1cc(C#N)c(SC)[nH]c1=O (stereo unspecified),49.9
2,O=C(CN1CCCC(c2ncc[nH]2)C1)NCCCN1CCCCCC1=O (stereo unspecified),45.4
3,Cc1occc1C(=O)N1CCCC2(CCN(c3ccsc3)C2=O)C1 (stereo unspecified),56.7
4,CC(C)C(=O)N1CCC[C@]2(C(=O)N(C)C)CN(c3ccccn3)C[C@@H]2C1,-28
5,Cc1ccc(F)c(S(=O)(=O)NCc2cccc(C(=O)N3CCCC3)c2)c1,17.5
6,Cc1cccc(N2CCN(CCC(=O)NCc3cnc(C)cn3)CC2)c1,45.8
7,CCN(C)c1ncnc2c1CCN(c1ccc(C)nn1)CC2,39.4
8,CC(C)(CO)CNC(=O)c1cc(-c2cc[nH]n2)n2ccccc12,41.2
9,Cc1nc(CCCNC(=O)[C@H]2CNC[C@@H](C(=O)N3CCCC3)C2)sc1C,6.72
10,COC[C@@]12CCO[C@@H]1CCN(Cc1ccc(C)s1)C2,55.7
11,NC(=O)CN1CCC(c2csc(Nc3cnccn3)n2)CC1,33.8
12,Cc1ccc(CC(=O)NC(C)C(=O)N2CCS(=O)(=O)CC2)s1 (stereo unspecified),76.2
13,OCC(CO)N1CCC(c2nccnc2Nc2cnccn2)CC1,-42.9
14,CNC(=O)CN1CCC(c2nn(C)c(=O)n2-c2ccccc2)CC1,53.7
15,Cc1noc(C)c1CN1CCc2cnn(C)c2C1COCC1CC1 (stereo unspecified),23.3
16,Cc1cc(=O)[nH]c(-n2nc(C)c(CCC(=O)NCc3cccs3)c2C)n1,72.2
17,CCOCc1nnc(NCc2cccnc2)o1,-0.897
18,CNc1nc(CNC(=O)Nc2cccc(COCCOC(C)C)c2)cs1,52.4
